Reference: PubChem BioAssay (NCATS)
Several values for one entry are separate records, joined by “and”; a condition that tells them apart may be missing. Identical values can stand only once. Inconclusive results are not listed. Where a structure was tested more than once in an assay, its records may differ in their call. Activity calls are given as the source filed them. The call rests on the fitted dose curve; in most records, active means well fitted cell-killing curve with a large enough effect; inconclusive means small, poorly fitted or top-dose-only effect; inactive means flat fitted curve, though single readings scatter.

experiment: Cell Viability - LYMP1-003 - Assay at 40 hr (AID 964); conditions: LYMP1-003 lymphoblastoid viability; series mostly up to 92.2 µM; activity change, negative = cytotoxic: at the top concentration; further: nearly all actives have a fitted effect of over 60% in size
Text: NIH Chemical Genomics Center [NCGC]
NIH Molecular Libraries Screening Centers Network [MLSCN]
National Institutes of Environmental Health Sciences [NIEHS]
National Toxicology Program [NTP]
We have developed a 1536-well cell-based assay for quantitative high throughput screening (qHTS) against a number of cell lines to determine in vitro cytotoxicity of small molecules. This particular assay uses a human lymphoblastoid cell line (LYMP1-003) purchased from Coriell Institute for Medical Research.
NCGC Assay Protocol Summary:
The CellTiter-Glo luminescent cell viability assay (Promega) is a homogeneous method to measure the number of viable cells in culture. The end point readout of this assay is based on quantitation of intracellular ATP, an indicator of metabolic activity, using the luciferase reaction. Luciferase catalyzes the oxidation of beetle Luciferin to oxyluciferin and light in the presence of ATP. The luminescent signal is proportional to amount of ATP present.
Using the CellTiter-Glo luminescent cell viability assay, the amount of cellular ATP was measured in the lymphoblastoid cell line with complete culture medium following compound treatment for 40 hours. The assay was performed in opaque white Kalypsys 1536-well plates. In the screen, tetraoctylammonium bromide was used as positive control. Library compounds were measured for their ability to cause acute toxicity in the cell line, as reflected by a decrease in intracellular ATP levels, in a concentration-dependent manner. […] AC50 values were determined from concentration-response data modeled with the standard Hill equation.
qHTS protocol for CellTiter Glo lymphoblastoid cellular assay
[Step] [Parameter] [Value] [Description]
1. Reagent; 5 uL; 2500 lymphoblastoid cells/well
2. Time; 5 hr; 37 C incubation
4. Controls; 23 nL; Tetraoctylammonium bromide 6.4pM to 92 uM
5. Time; 40 hr; 37 C incubation
6. Reagent; 5 uL; CellTiter Glo reagent
7. Time; 30 min; Room Temperature
8. Detection; Luminescence; Viewlux plate reader
Keywords: cell viability, cytotoxicity, lymphoblastoid cell line, luminescence, NTPHTS, NTPHTS_NCGC, NIEHS, DSSTox, MLSMR, MLSCN, NIH Roadmap, qHTS, NCGC
On the % scale 0 is the no-effect control and ±100 the full control effect; potency means the concentration at half of the fitted maximal effect.

SMILES | activity change, negative = cytotoxic | Potency
O=Cc1ccco1 | -4.43% (inactive) | 
O=C/C=C/c1ccccc1 |  | inactive
ClC(Cl)(Cl)Cl |  | inactive
O=[N+]([O-])c1ccc(F)c([N+](=O)[O-])c1 | -10.8% (inactive) | 
C[C@]12CCC(=O)C[C@@H]1CC[C@@H]1[C@@H]2CC[C@]2(C)[C@@H](O)CC[C@@H]12 | -15.6% (inactive) | 
ClC=C(Cl)Cl | -9.21% (inactive) | 
CCCCCl | -2.96% (inactive) | 
[O]=[Cr](=[O])([OH])[O][Cr](=[O])(=[O])[OH] |  | inactive and 39.8 µM (active) and 25.1 µM (active)
O=CC=O | -13.7% (inactive) | 
CC(C)CCON=O | -6.78% (inactive) | 
CC(C)Nc1ccc(Nc2ccccc2)cc1 |  | 31.6 µM (active)
O=[N+]([O-])c1ccccc1 | -14.8% (inactive) | 
C=CCN=C=S | -3.17% (inactive) | 
COc1ccc2c(c1OC)C(=O)OC2C1c2cc3c(cc2CCN1C)OCO3 (stereo unspecified) | -0.79% (inactive) | 
O=C1CCO1 | -22.9% (inactive) | 
S=C=S | 1.83% (inactive) | 

SMILES | activity change, negative = cytotoxic | Potency
NNC(N)=O | -2.55% (inactive) | 
[Cl-].[Cl-].[Hg+2] |  | 1 µM (active)
O=C1C=CC(=O)C=C1 | -17.8% (inactive) | 
C[C@H]1CCC[C@H](O)CCCCCc2cc(O)cc(O)c2C(=O)O1 | -2.12% (inactive) | 
CC(C)(C)c1cc(O)ccc1O | -29.5% (inactive) | 
CCOC(=O)c1ccccc1C(=O)OCC |  | inactive
C[C@H]1CC[C@@H]2[C@@H](C)[C@H]3[C@H](C[C@H]4[C@@H]5CC=C6CC(O[C@@H]7O[C@H](CO)[C@H](O)[C@H](O[C@@H]8O[C@H](CO)[C@@H](O)[C@H](O)[C@H]8O)[C@H]7O[C@H]7O[C@@H](C)[C@H](O)[C@@H](O)[C@H]7O)CC[C@]6(C)[C@H]5CC[C@]34C)N2C1 (stereo partly specified) |  | 39.8 µM (active)
O=C1C2CC=CCC2C(=O)N1SC(Cl)(Cl)Cl (stereo unspecified) |  | 20 µM (active)
COC1=CC(=O)O[C@@H](/C=C/c2ccccc2)C1 | -7.33% (inactive) | 
CCCCCCCCOC(=O)c1ccccc1C(=O)OCCCCCCCC | 5.94% (inactive) | 
O=C(O)C(Cl)(Cl)Cl |  | inactive
Oc1cc(Cl)c(Cl)cc1Cl | -1.11% (inactive) | 
Clc1ccccc1Cl | -2.18% (inactive) | 
[O]=[Cd] | -2.55% (inactive) | 
ClCC1CO1 (stereo unspecified) | 1.65% (inactive) | 
